Legend:
Type in all cases: functional
[1] = biological target: Solute carrier family 2, facilitated glucose transporter member 1 (Homo sapiens) (UniProt P11166); assay: ST_JUDE_LEISH: Cytotoxicity at 2uM final concentration against transgenic Leishmania Mexicana promastigotes LmGLUT1 that are glucose transport deficient and complemented with the human glucose transporter GLUT1. Activity is measured by DNA content using SYBR green in vitro
[2] = biological target: Hexose transporter 1 (Plasmodium falciparum) (UniProt O97467); assay: ST_JUDE_LEISH: Cytotoxicity at 2uM final concentration against transgenic Leishmania Mexicana promastigotes LmPfHT that are glucose transport deficient and complemented with the Plasmodium falciparum hexose transporter. Activity is measured by DNA content using SYBR green in vitro
[3] = biological target: Glucose transporter (Leishmania mexicana) (UniProt O61059); assay: ST_JUDE_LEISH: Cytotoxicity at 2uM final concentration against transgenic Leishmania Mexicana promastigotes LmGT2 that are glucose transport deficient and complemented with the L. Mexicana glucose transporter 2. Activity is measured by DNA content using SYBR green in vitro

Sequence of Solute carrier family 2, facilitated glucose transporter member 1 (Homo sapiens) (P11166 whole entry): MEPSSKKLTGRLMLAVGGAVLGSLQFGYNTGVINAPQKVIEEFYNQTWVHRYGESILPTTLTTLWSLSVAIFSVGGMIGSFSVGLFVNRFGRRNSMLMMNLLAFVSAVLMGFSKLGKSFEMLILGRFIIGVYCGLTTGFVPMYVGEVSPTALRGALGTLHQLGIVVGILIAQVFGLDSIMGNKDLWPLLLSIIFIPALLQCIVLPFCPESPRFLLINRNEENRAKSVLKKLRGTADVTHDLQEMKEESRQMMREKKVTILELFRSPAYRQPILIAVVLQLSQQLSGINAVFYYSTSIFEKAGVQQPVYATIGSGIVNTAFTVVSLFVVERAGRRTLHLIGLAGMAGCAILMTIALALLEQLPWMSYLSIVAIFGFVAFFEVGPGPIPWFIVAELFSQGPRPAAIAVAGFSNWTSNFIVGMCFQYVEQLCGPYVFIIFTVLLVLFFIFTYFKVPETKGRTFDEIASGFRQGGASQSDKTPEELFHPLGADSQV

`CS(=O)(=O)c1cccc2sc(N3CCN(C(=O)c4ccc([N+](=O)[O-])o4)CC3)nc12` was tested, and the inhibition [1] was 35.6%, the inhibition [2] was 23.7% and the inhibition [3] was 3.97%.

In the case of `COc1ccc2nccc([C@@H](O)CN3CCC(NCc4cc5cc(OC(F)(F)F)ccc5[nH]4)CC3)c2c1`, the inhibition [1] was 9.94%, the inhibition [2] was 10.4% and the inhibition [3] was 3.79%.

`O=C(Nc1ccccc1)Nc1cccc(-c2nn3c(OCCN4CCCC4)cccc3c2-c2ccncc2)c1` was tested, and the inhibition [1] was 5.75%, the inhibition [2] was 6.38% and the inhibition [3] was 6.34%.

Molecule `CN=C(N)c1ccc(NC(=O)C=Cc2ccc(C(=O)Nc3ccc(C(N)=NC)cc3)cc2)cc1` has an inhibition [1] of 9.91%, an inhibition [2] of 15.9% and an inhibition [3] of 4.6%.

`CC(C)COc1cc(C(=O)Nc2cnc3ccccc3c2)ccc1[N+](=O)[O-]` was tested, and the inhibition [1] was 11.9%, the inhibition [2] was 10.8% and the inhibition [3] was 10.9%.

`CCCC(C)N(Cc1ccc(C(C)(C)C)cc1)C(=O)c1cccc(C#N)c1` (configuration not stated) showed an inhibition [1] of -1.28%, an inhibition [2] of 0.07% and an inhibition [3] of -1.38%.

Molecule `Cc1ccc2[nH]c(Nc3ccc(Nc4nc5cc(C)ccc5[nH]4)c(C)c3)nc2c1` has an inhibition [1] of 0.87%, an inhibition [2] of 2.18% and an inhibition [3] of 0.88%.

Molecule `CC1CCN(CC[C@H]2CCCN2S(=O)(=O)c2cccc(NC(=O)Nc3ccc(C(F)(F)F)cc3)c2)CC1` has an inhibition [1] of 0.63%, an inhibition [2] of 1.64% and an inhibition [3] of -0.02%.

`COc1ccc(CNC2CCN(C)CC2)cc1-c1ccc(S(=O)(=O)NCCc2ccccn2)cc1` showed an inhibition [1] of -0.85%, an inhibition [2] of 0.85% and an inhibition [3] of -0.1%.

`Cc1cnc(Nc2cccc(CCN3CCOCC3)c2)nc1NC(C)C` was tested, and the inhibition [1] was 9.35%, the inhibition [2] was 9.73% and the inhibition [3] was 2.69%.

Molecule `Cc1cc(OCCCN2CCC(NS(=O)(=O)c3cccc(Br)c3)C2)c2ccccc2n1` (configuration not stated) has an inhibition [1] of 0.6%, an inhibition [2] of 1.51% and an inhibition [3] of 1.56%.

`CCc1sc(CN(CCCNc2cc(=O)c3ccccc3[nH]2)Cc2sc(CC)c(Br)c2-c2ccsc2)c(-c2ccsc2)c1Br` was tested, and the inhibition [1] was 3.98%, the inhibition [2] was 4.16% and the inhibition [3] was 5.33%.

`COc1cccc(CCc2c(CCNCCCCCCNCCc3ccccc3)ccc(OC)c2OC)c1` showed an inhibition [1] of 93%, an inhibition [2] of 102% and an inhibition [3] of 106%.

In the case of `CC(C)C[C@H](NC(=O)c1cc2ccccc2s1)C(=O)N[C@H]1CCN(Cc2ccc(OC[C@@H]3CCCN3C)c(Cl)c2)C1`, the inhibition [1] was 10.8%, the inhibition [2] was 10.6% and the inhibition [3] was 8.09%.

In the case of `COc1ccc2nccc([C@@H](O)CN3CCC(NC(=O)c4cccc(C(=O)c5ccccc5)c4)CC3)c2c1`, the inhibition [1] was -1.15%, the inhibition [2] was 0.28% and the inhibition [3] was 0.47%.

In the case of `CCCCCCCNc1cc(C)nc2ccc(OC)cc12`, the inhibition [1] was 16.5%, the inhibition [2] was 9.23% and the inhibition [3] was 12.4%.

`Cc1cc(S(=O)(=O)N2CCCCC(c3ccc(C(F)(F)F)cc3)=N2)c(Cl)cc1Cl` was tested, and the inhibition [1] was 3.58%, the inhibition [2] was 4.02% and the inhibition [3] was -1.4%.

Molecule `CCn1c(Sc2ccc(C#N)c([N+](=O)[O-])c2)nnc1-c1ccc(Cl)cc1` has an inhibition [1] of 3.57%, an inhibition [2] of 3.08% and an inhibition [3] of 1.39%.

In the case of `COc1ccc(-c2ccc3c(-c4cccc(S(C)(=O)=O)c4)cnc(N)c3c2)cc1`, the inhibition [1] was 0.83%, the inhibition [2] was 1% and the inhibition [3] was 0.45%.

For `O=C(/C=C/c1cc([N+](=O)[O-])ccc1Cl)N1CCC(CCN2CCC(c3c[nH]c4ccccc34)CC2)CC1`, the inhibition [1] was 2.1%, the inhibition [2] was 3.61% and the inhibition [3] was 0.76%.

In the case of `c1ccc(-c2nc(Nc3nc4ccccc4[nH]3)[nH]c2-c2ccccc2)cc1`, the inhibition [1] was 10.8%, the inhibition [2] was 6.74% and the inhibition [3] was 4.43%.

`COc1ccc(C(=O)Cn2nc(-c3ccc(Cl)cc3)ccc2=O)c(OC)c1` was tested, and the inhibition [1] was 1.41%, the inhibition [2] was 1.16% and the inhibition [3] was 0.37%.

With `CCC(N)(C#Cc1ccc(-c2c(C)[nH]c(C)c(Br)c2=O)cc1)CC` the inhibition [1] was 2.45%, the inhibition [2] was 2.05% and the inhibition [3] was 0.36%.

Molecule `O=C(NCCCCN1CCC(c2c[nH]c3ccc(-c4ccccc4)cc23)CC1)c1ccc(-c2ccccc2)cc1` has an inhibition [1] of 5.96%, an inhibition [2] of 4.21% and an inhibition [3] of 5.24%.

Work on `COc1cc(-c2nc3c4ccccc4c4ccccc4c3[nH]2)cc(OC)c1OC` yielded an inhibition [1] of 1.82%, an inhibition [2] of 1.28% and an inhibition [3] of 1.58%.

Work on `C=C(C)C1CC=C(CN2CCC(N3CCc4cc(NC(=O)c5cc(C)on5)ccc43)C2)CC1` (configuration not stated) yielded an inhibition [1] of 2.54%, an inhibition [2] of 4.39% and an inhibition [3] of 4%.

For `Cc1c(C)n(C2CCCCC2)c2ncnc(OC3CCN(CC(=O)NC4CC4)CC3)c12`, the inhibition [1] was -0.52%, the inhibition [2] was -3.58% and the inhibition [3] was 1.68%.

In the case of `N#Cc1ccc(NC(=O)c2ccc(C(=O)NCCCCN3CCC(c4ccc5c(c4OCCOC4CCCCO4)CCCC5)CC3)cc2)cc1` (configuration not stated), the inhibition [1] was 0.68%, the inhibition [2] was 2.54% and the inhibition [3] was 0.27%.

`Oc1c(CN2CCCC(C(F)(F)F)C2)cc(Cl)c2ccccc12` (configuration not stated) showed an inhibition [1] of 1.85%, an inhibition [2] of 2.27% and an inhibition [3] of 3.06%.

With `CC(C)(C)C(=O)Oc1ccc(CC2NCCc3cc(OC(=O)C(C)(C)C)c(OC(=O)C(C)(C)C)cc32)cc1OC(=O)C(C)(C)C` (configuration not stated) the inhibition [1] was 8.66%, the inhibition [2] was 9.32% and the inhibition [3] was 7.65%.

Work on `Cc1cccc2nc(-c3ccc(-c4cccc(NC(=O)Nc5ccc(F)c(F)c5F)c4)cc3)[nH]c12` yielded an inhibition [1] of 2.29%, an inhibition [2] of 3.05% and an inhibition [3] of 0.59%.

`Cc1cccc2nc(-c3cccc(-c4cccc(NC(=O)NCc5ccccc5)c4)c3)[nH]c12` gave an inhibition [1] of 3.73%, an inhibition [2] of 5.29% and an inhibition [3] of -4.27%.

For `NCC(NC(=O)c1ccc(-c2c[nH]c3ncccc23)s1)c1ccccc1` (configuration not stated), the inhibition [1] was 51.9%, the inhibition [2] was 56.6% and the inhibition [3] was 25.9%.

For `Cc1ccc2cc(NC(=O)c3cccc(C(=O)Nc4ccc5nc(C)ccc5c4)n3)ccc2n1`, the inhibition [1] was 15.1%, the inhibition [2] was 12.2% and the inhibition [3] was 11.6%.

Molecule `O=C(NC1CCCCN(Cc2ccccc2O)C1)c1cccc(C(F)(F)F)c1` (configuration not stated) has an inhibition [1] of 2.43%, an inhibition [2] of 1.72% and an inhibition [3] of -4.05%.

For `CN(C)c1ccc(C2c3[nH]cnc3CCN2C(=O)Nc2cccc([N+](=O)[O-])c2)cc1` (configuration not stated), the inhibition [1] was 7.55%, the inhibition [2] was 8.52% and the inhibition [3] was 1.43%.

With `c1cc(Cc2ccc(Nc3c4ccccc4nc4ccccc34)cc2)cc(Nc2c3ccccc3nc3ccccc23)c1` the inhibition [1] was 5.95%, the inhibition [2] was 5.85% and the inhibition [3] was 2.19%.

`O=C(Nc1cccc(-c2ccc(-c3nc4cc(F)ccc4[nH]3)s2)c1)c1ccncc1` gave an inhibition [1] of 6.59%, an inhibition [2] of 5.83% and an inhibition [3] of 3.32%.

Molecule `CS(=O)(=O)CCNCc1ccc(-c2ccc3c(Nc4ccc(Oc5ccccn5)cc4)ccnc3c2)o1` has an inhibition [1] of 1.24%, an inhibition [2] of -0.28% and an inhibition [3] of 2.55%.

For `Cc1cccc2nc(-c3ccc(-c4ccc(CN5CCN(CCN6CCOCC6)CC5)cc4)s3)[nH]c12`, the inhibition [1] was 2.9%, the inhibition [2] was 3.89% and the inhibition [3] was 1.02%.

`CCc1nc2c(N)nc(N)nc2nc1-c1ccc(OC)cc1` gave an inhibition [1] of 0.85%, an inhibition [2] of 0.84% and an inhibition [3] of 1.23%.

With `Cc1cccc2nc(-c3ccc(-c4cccc(NC(=O)COc5ccccc5C(N)=O)c4)s3)[nH]c12` the inhibition [1] was 9.69%, the inhibition [2] was 9.14% and the inhibition [3] was 6.9%.

Work on `c1ccn2c(Sc3ncnc4sccc34)ncc2c1` yielded an inhibition [1] of -0.89%, an inhibition [2] of -1.87% and an inhibition [3] of -1.33%.

With `NS(=O)(=O)c1cncc(-c2ccc3nccc(-c4cn[nH]c4)c3n2)c1` the inhibition [1] was 6.71%, the inhibition [2] was 7.77% and the inhibition [3] was 6.63%.

`CCN(CC)CCCCNc1cc(-c2[nH]c(-c3c(Cl)cccc3Cl)nc2-c2ccc3cc(OC)ccc3c2)ccn1` was tested, and the inhibition [1] was 0.05%, the inhibition [2] was -1.62% and the inhibition [3] was -0.83%.

Work on `O=C(Cc1ccccc1)NC(c1ccc(Cl)cc1)c1ccc2cccnc2c1O` (configuration not stated) yielded an inhibition [1] of 6.92%, an inhibition [2] of 4.47% and an inhibition [3] of 1.97%.

`CCOc1cc2ncnc(Nc3cc(Cl)c(Cl)c(Cl)c3)c2cc1OCC` was tested, and the inhibition [1] was 0.38%, the inhibition [2] was 1.95% and the inhibition [3] was 1.59%.

Work on `COc1ccc(CN(C)CC(O)COc2ccc(NC(=O)c3cccc4c(=O)c5cccc(OC)c5[nH]c34)cc2)cc1OC` (configuration not stated) yielded an inhibition [1] of 7.62%, an inhibition [2] of 3.04% and an inhibition [3] of 3.9%.

`NCCCCNc1cc(-c2ccnc(Nc3cccc(Cl)c3)n2)ccn1` gave an inhibition [1] of 60.5%, an inhibition [2] of 71.8% and an inhibition [3] of 76.5%.

From ChEMBL document CHEMBL3433997, “St. Jude Leishmania screening dataset” (2016)
